# Measurements reported in ChEMBL document CHEMBL3988442, “University of Dundee, Small-Polar-MMV Screening Library” (2021).
# For some assays here: Results with a measured potency or affinity are listed apart.
# Tests used:
# Set-up in all cases: scale not given: direction of the effect not stated beside the values
# [1] = target: Protein translocase subunit SecA (Escherichia coli (strain K12)) (UniProt P10408); assay: Assay to Identify E. coli SecA ATPase Inhibitors; format: functional; conditions: 30 µM
# [2] = target: T1, Ubiquitin-activating enzyme e1, putative (Leishmania donovani (strain BPK282A1)) (UniProt E9BSI1); assay: Leishmania donovani Ubiquitin Activating Enzyme (LdE1); format: functional; conditions: 30 µM
# T1 sequence (whole entry): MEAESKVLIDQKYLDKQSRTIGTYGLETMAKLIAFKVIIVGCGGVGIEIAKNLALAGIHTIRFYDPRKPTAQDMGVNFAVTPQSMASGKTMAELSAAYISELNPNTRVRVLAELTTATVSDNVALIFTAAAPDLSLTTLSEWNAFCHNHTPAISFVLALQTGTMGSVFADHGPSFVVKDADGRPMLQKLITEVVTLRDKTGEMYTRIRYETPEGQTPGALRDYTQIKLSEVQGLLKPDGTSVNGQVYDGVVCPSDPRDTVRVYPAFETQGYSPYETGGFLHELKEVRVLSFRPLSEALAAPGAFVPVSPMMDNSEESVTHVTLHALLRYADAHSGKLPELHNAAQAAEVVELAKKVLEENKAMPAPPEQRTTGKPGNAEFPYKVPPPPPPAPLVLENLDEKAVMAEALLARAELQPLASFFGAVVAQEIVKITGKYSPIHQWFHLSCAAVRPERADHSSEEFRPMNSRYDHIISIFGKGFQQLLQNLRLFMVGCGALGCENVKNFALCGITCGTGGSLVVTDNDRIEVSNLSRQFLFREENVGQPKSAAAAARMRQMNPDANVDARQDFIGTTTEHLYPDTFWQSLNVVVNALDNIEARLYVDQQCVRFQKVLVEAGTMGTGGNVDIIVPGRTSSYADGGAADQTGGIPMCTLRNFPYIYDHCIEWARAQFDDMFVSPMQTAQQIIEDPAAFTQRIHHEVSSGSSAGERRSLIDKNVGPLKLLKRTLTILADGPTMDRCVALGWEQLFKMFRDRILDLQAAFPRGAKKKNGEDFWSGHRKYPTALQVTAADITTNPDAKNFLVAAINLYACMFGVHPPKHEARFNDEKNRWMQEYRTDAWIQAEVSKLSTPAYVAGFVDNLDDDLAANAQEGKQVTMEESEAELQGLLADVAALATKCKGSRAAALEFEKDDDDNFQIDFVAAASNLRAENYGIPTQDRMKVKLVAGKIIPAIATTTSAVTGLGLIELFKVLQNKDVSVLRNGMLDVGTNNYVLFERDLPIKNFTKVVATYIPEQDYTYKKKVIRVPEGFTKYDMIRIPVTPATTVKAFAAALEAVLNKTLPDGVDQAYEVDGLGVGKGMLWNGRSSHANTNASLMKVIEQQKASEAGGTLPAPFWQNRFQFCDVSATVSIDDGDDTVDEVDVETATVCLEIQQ
# [3] = target: AMP-activated protein kinase, AMPK (Homo sapiens) (UniProt P54646+O43741+P54619+Q9UGJ0+Q9Y478+Q13131+Q9UGI9); assay: AMP-dependent Kinase enzyme assay. An in vitro enzyme assay that detects ADP turnover that is directly proportional to AMPK activity. This uses naive AMPK that is activated during the assay with MK-8722; format: functional; conditions: 30 µM
# [4] = target: Sialic acid-binding Ig-like lectin 9 (Homo sapiens) (UniProt Q9Y336); assay: Hs-Siglec9 ALPHAscreen SOP 20170721; conditions: 10 µM
# Trypanosoma cruzi = assay: Trypanosoma cruzi phosphomannomutase and mannose-1-phosphate guanylyltransferase assay; format: functional; conditions: 10 µM
# [5] = target: T2, Arginase-2, mitochondrial (Homo sapiens) (UniProt P78540); assay: in vitro enzyme assay to detect the production of urea directly proportional to the activity of Arginase II; format: functional; conditions: 33.3 µM; further: in the data most compounds retested in dose-response had high values
# T2 sequence (whole entry): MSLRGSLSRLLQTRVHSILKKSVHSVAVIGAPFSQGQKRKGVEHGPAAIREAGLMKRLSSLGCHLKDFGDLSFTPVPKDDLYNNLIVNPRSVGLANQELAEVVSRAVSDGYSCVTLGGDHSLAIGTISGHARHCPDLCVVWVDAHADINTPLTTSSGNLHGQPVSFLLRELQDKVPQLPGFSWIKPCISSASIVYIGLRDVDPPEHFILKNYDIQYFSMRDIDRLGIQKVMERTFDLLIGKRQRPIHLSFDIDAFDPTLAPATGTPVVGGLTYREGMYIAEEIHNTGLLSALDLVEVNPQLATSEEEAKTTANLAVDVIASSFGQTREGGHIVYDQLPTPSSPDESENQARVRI
# [6] = target: T3, Proteasome subunit beta (Trypanosoma cruzi) (UniProt O96673); assay: Trypanosoma cruzi proteasome chymotrypsin-like activity (TcProtChymo) assay.; further: in the data most compounds retested in dose-response had high values; format: functional; conditions: 9.37 µM
# T3 sequence (whole entry): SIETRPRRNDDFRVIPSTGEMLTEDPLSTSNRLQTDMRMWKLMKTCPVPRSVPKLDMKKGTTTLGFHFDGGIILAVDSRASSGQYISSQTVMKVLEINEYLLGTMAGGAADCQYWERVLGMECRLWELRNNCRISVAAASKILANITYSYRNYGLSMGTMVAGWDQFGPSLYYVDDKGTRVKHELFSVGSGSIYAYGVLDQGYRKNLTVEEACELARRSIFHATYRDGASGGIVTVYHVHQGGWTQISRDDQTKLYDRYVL
# Homo sapiens = species on record: Homo sapiens; assay: To identify inhibition of the IFN signalling (Jak-Stat) pathway via expression of an eGFP reporter gene under the control of an IFN-stimulated response element (ISRE) containing MxA promoter.; format: functional; conditions: 30 µM
# [7] = target: T4, Tyrosyl-tRNA synthetase, putative (Trypanosoma cruzi (strain CL Brener)) (UniProt Q4DSP6); assay: Trypanosoma cruzi tyrosyl tRNA synthetase (TcYRS) _High Tyrosine SOP; format: functional; conditions: 30 µM; further: in the data most compounds retested in dose-response had high values
# T4 sequence (whole entry): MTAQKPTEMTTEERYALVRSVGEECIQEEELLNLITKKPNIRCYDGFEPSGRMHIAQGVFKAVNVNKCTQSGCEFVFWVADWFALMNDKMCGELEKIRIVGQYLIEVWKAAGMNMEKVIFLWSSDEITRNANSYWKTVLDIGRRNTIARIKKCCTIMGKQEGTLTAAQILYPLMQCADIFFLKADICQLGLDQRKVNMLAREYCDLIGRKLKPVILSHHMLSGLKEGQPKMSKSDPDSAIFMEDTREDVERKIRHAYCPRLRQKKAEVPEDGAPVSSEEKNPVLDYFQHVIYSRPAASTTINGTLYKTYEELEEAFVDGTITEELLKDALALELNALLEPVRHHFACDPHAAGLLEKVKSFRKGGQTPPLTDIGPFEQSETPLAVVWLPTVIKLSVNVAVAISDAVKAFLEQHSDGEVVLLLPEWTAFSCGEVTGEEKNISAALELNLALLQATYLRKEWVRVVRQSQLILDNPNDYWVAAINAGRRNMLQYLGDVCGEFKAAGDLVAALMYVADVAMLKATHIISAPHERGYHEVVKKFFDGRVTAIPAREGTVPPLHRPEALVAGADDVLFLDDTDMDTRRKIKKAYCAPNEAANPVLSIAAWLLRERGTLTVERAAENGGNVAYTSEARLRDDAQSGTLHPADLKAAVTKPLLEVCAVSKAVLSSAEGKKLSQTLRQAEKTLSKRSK
# [8] = target: T4, Tyrosyl-tRNA synthetase, putative (Trypanosoma cruzi (strain CL Brener)); assay: Trypanosoma cruzi tyrosyl tRNA synthetase (TcYRS) SOP; format: functional; conditions: 30 µM
# [9] = target: Chromo domain-containing protein 1 (Saccharomyces cerevisiae (strain ATCC 204508 / S288c) (Baker's yeast)) (UniProt P32657); assay: ScCHD-1 Enzyme Inhibition Assay; format: functional; conditions: 30 µM; further: in the data most compounds retested in dose-response had high values
# Chromo domain-containing protein 1 (Saccharomyces cerevisiae (strain ATCC 204508 / S288c) (Baker's yeast)), sequence (P32657 whole entry, the tested form may be a part): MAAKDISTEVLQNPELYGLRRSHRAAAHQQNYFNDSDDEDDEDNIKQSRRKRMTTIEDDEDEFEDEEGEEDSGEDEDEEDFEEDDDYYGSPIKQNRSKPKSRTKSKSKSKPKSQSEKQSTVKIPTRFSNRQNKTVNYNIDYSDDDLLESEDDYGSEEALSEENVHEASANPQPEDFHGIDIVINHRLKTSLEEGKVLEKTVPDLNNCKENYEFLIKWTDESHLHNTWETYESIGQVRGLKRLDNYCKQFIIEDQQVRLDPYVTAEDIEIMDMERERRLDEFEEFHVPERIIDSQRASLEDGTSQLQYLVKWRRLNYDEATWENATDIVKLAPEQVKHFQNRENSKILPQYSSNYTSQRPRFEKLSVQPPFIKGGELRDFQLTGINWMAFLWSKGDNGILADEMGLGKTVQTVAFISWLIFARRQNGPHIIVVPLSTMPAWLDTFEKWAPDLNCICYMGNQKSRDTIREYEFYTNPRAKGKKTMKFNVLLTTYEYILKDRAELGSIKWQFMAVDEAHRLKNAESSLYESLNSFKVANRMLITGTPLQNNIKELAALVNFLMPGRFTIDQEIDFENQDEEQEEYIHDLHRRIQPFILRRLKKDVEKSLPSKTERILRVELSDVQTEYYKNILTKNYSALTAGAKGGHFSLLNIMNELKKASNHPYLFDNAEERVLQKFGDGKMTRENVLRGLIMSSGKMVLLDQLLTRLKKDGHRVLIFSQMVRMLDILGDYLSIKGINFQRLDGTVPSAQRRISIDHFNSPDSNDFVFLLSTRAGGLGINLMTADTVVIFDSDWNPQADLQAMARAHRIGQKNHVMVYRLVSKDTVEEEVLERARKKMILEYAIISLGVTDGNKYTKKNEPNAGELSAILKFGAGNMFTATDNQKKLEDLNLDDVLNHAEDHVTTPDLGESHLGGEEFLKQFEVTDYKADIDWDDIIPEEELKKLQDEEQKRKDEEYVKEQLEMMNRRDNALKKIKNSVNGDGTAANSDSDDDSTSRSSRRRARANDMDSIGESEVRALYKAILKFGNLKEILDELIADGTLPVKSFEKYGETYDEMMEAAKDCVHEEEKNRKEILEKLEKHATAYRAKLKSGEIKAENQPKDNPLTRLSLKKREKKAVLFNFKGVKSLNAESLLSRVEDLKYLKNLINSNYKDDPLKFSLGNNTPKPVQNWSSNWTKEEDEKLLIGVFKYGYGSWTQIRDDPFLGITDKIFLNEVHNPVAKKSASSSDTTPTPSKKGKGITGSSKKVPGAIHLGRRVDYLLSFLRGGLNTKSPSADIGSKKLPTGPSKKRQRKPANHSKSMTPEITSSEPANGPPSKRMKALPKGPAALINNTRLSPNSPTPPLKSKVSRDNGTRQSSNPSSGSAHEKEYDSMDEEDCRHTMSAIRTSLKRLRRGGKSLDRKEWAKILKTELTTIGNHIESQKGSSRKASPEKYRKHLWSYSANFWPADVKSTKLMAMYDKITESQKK
# Sialic acid-binding Ig-like lectin 9 (Homo sapiens), sequence (Q9Y336 whole entry): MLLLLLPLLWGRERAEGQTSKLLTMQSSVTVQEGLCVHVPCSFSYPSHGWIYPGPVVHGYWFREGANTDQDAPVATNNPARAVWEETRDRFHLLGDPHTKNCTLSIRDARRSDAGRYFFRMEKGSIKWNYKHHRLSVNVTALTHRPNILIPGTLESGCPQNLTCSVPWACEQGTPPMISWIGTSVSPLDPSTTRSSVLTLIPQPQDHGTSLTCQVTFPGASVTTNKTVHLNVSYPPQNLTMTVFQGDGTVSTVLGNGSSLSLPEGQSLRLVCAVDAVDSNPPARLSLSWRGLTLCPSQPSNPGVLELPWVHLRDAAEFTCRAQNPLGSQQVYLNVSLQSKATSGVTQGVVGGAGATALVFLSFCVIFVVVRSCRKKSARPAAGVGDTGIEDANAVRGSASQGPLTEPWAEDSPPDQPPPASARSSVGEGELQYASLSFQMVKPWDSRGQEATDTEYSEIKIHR
# Protein translocase subunit SecA (Escherichia coli (strain K12)), sequence (P10408 whole entry): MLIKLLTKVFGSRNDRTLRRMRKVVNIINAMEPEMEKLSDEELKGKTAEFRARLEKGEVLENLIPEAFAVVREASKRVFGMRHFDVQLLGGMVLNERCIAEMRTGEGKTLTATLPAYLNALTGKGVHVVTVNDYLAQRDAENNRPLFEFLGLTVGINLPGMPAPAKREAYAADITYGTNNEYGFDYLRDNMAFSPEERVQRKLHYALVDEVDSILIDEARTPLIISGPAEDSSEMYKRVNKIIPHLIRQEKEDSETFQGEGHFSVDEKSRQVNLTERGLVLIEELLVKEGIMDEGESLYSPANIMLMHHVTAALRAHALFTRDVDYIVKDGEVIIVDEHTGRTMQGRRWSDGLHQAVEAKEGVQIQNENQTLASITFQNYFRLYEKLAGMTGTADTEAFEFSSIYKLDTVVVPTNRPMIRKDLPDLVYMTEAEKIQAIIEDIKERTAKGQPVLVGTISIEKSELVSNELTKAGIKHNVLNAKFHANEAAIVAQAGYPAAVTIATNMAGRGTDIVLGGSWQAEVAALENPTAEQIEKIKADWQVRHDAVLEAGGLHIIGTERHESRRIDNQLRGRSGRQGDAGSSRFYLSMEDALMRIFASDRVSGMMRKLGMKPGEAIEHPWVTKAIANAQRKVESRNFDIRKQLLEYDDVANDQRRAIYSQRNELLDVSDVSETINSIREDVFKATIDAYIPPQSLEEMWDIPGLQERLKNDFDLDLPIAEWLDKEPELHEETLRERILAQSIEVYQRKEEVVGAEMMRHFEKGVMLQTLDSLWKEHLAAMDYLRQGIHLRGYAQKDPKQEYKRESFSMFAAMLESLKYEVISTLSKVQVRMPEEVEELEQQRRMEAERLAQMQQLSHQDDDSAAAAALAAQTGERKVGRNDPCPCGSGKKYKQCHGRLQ
Structure (SMILES),Percent Effect [1] [%],Percent Effect [2] [%],Percent Effect [3] [%],Percent Effect [4] [%],Percent Effect (Trypanosoma cruzi) [%],Percent Effect [5] [%],Percent Effect [6] [%],Percent Effect (Homo sapiens) [%],Percent Effect [7] [%],Percent Effect [8] [%],Percent Effect [9] [%]
CC(C)Cc1cc(C(=O)NCCc2ccc(S(C)(=O)=O)cc2)[nH]n1,-3.28,2.63,9.53,3.29,3.8,0,12.9,24,0,10.4,-3.35
O=C(NCCC(=O)N1CCCCCC1)c1c(O)cc(F)cc1F,-5.59,7.79,1.53,-4.08,7.35,-4,9.78,6.03,2.86,14.1,-20.3
COCc1noc(C2(c3ccc(OC)cc3)CCOCC2)n1,-3.44,5.41,0.468,6.74,-0.386,2.86,14.1,9.88,3.7,17.1,-2.16
COc1ccc(CNC(=O)NCc2c(C)cc(C)[nH]c2=O)cc1,-5.07,13.2,-3.13,12.1,0.84,-5.04,6.18,-18.2,3.45,13.6,3.42
O=C(O)c1nnn(-c2ccc(F)c(F)c2)c1-c1ccncc1,-2.11,13.2,4.49,-2.68,-3.6,4.73,20.6,-18.7,2.13,2.6,-1.59
CNC(=O)NC(=O)CN1CCC(c2cccc(F)c2)C1 (configuration not stated),-1.99,0,5.35,-0.914,-2.82,2.3,-2.51,11.3,2.45,4.88,4.66
O=C(N1CCCC1)N1CCO[C@H]2[C@@H](Oc3ccccn3)CC[C@@H]21,0.00913,2.67,13.9,-0.922,-4.92,4.43,-1.85,12.7,4.25,3.85,1.67
Cc1ccc(CNC(C)c2ccc3[nH]c(=O)[nH]c3c2)s1 (configuration not stated),-3.59,13.5,-7.56,14,5,-5.61,-0.721,14.9,2.46,11.1,-6.23
Cc1cc(CN2CCC(c3ccnn3CCO)CC2)no1,-3.65,20.2,-6.78,7.01,6.7,3.8,7.45,-6.11,4.43,21.5,-6.58
CC1=Nc2c(c(=O)[nH]n2C(C)C)C(c2ccc(F)c(F)c2)S1 (configuration not stated),-5.53,-6.67,8.28,12.2,-0.197,1.58,9.8,34,18,20.5,2.07
CCn1nc(C)cc1C(=O)Nc1cc(F)ccc1OCC1CCCO1 (configuration not stated),-3.27,2.6,19.7,7.39,0.686,-0.21,9.78,34,4.76,9.41,-11.3
COCC1CN(Cc2ccncc2)Cc2nnn(CC3CC3)c21 (configuration not stated),-1.08,0,2.57,2.54,0.688,-1.38,1.33,-3.55,0,-1.24,3.24
CC(O)CN1CCN(C(=O)c2cc3ccccc3[nH]c2=O)CC1 (configuration not stated),-2.78,2.63,-2.27,10.3,-3.8,-4.73,13.1,-25.9,1.06,-5.2,-3.52
COCc1c(C(=O)O)nnn1Cc1cccc(C(F)(F)F)c1,-0.917,9.33,-2.19,0.663,-4.13,-8.98,14.1,5.79,3.17,10.3,-10.2
CNS(=O)(=O)c1cccc(CNc2nccc(C(F)(F)F)n2)c1,-0.353,16.2,14.6,-2.3,5.19,-1.6,15.1,46.9,-0.493,16.1,-15.9
CC(=O)N1CCC(Cc2cnc(-c3c(C)n[nH]c3C)cn2)C1 (configuration not stated),-5.08,0,10,-2.02,1.97,0.233,4.67,-10.8,3.19,1.28,0.0811
COc1cc(C2CC(=O)Oc3cc(C)[nH]c(=O)c32)ccc1OC(F)F (configuration not stated),-2.55,17.3,-1.47,-4.76,-5.3,-6.16,19,7.6,3.17,12.8,-13
CC(O)CN1CCN(C(=O)c2cnn(-c3ccccc3F)c2)CC1 (configuration not stated),-6,13.3,-6.53,24.2,5.75,15.6,9.59,10.4,-0.546,8.64,-7.25
CC(C(=O)NCc1ccnc(N2CCN(C)CC2)c1)n1cccn1 (configuration not stated),-0.897,0,-0.213,6.59,7.14,3.06,-4.18,1.68,0.49,7.32,-5.23
OC1CCN(Cc2cc3c(cc2Br)OCCO3)CC1,-3.08,4.17,1.37,-5.64,-7.68,4.42,0.526,-3.8,1.05,2.56,-1.21
CS(=O)(=O)N1CCCN(C(=O)c2ccc(Cn3ccccc3=O)o2)CC1,0.345,10.8,-1.54,-9.12,-8.45,2.77,5.03,12.3,6.93,15.8,-7.1
OC(CN1CCN(Cc2ccc(F)c(F)c2)CC1)C1CC1 (configuration not stated),-3.08,8.22,2.45,0.902,5.68,-1.82,8.16,13.1,6.45,20,-6.1
